Laboratory results reported in the supplement of paper PMC10849652.
About 8,800 targets were measured; listed, in parts, are those with a hit and a random draw of the rest. About 0.5% of all pairs of compound and target were hits.

The targets below were run with O=C(O)c1ccc2c(c1)nc(Nc1cccc(Cl)c1)c1ccncc12 [silmitasertib] (assay: log2 fold change, soluble protein after heating vs DMSO (PISA); higher = thermal stabilisation; K562 lysate, 10 uM; active = over 0.2 and 3.5 SD of the protein, either way, in both replicates (recomputed)).
In short: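 Dounce homogenisation of K562 pellets in PBS pH 7.4 with 1 mM MgCl2 produced a crude extract, used at 1 mg/mL protein. Exposure to 10 μM compound lasted 30 min, and aliquots were then heated for 3 min across 48°C-58°C, pooled and brought to 0.5% NP-40 at 4°C. The supernatant after 21,000xg for 90 min was quantified by TMTpro 16plex LC-MS/MS with channel sums equalised. Duplicate values are given as log-two fold change in thermal stability relative to solvent controls.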

Chain of UniProt Q96K21 (Q96K21 whole entry, looked up): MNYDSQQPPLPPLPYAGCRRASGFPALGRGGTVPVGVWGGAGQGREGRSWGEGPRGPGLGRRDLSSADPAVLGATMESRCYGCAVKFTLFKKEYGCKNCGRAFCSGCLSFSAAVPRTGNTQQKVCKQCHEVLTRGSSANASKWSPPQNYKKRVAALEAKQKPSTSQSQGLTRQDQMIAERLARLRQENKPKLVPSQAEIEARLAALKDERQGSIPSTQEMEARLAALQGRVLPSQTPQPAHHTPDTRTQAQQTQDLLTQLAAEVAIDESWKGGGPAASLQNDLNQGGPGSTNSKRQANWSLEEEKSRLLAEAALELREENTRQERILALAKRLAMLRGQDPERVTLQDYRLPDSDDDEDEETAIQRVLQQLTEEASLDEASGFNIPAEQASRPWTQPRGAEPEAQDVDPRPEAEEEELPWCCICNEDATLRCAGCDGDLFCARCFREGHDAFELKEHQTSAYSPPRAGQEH
Chain of UniProt Q9Y484 (Q9Y484 whole entry, looked up): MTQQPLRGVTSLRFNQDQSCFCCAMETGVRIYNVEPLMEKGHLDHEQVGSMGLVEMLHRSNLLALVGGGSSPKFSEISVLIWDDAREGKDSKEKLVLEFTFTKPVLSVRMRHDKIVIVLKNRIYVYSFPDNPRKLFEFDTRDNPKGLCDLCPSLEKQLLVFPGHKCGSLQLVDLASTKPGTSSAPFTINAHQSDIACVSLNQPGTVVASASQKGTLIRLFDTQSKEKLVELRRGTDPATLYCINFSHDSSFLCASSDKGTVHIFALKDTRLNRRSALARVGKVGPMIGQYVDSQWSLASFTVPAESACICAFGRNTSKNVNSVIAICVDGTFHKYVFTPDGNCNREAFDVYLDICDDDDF
Chain of UniProt Q6PHR2 (Q6PHR2 whole entry, looked up): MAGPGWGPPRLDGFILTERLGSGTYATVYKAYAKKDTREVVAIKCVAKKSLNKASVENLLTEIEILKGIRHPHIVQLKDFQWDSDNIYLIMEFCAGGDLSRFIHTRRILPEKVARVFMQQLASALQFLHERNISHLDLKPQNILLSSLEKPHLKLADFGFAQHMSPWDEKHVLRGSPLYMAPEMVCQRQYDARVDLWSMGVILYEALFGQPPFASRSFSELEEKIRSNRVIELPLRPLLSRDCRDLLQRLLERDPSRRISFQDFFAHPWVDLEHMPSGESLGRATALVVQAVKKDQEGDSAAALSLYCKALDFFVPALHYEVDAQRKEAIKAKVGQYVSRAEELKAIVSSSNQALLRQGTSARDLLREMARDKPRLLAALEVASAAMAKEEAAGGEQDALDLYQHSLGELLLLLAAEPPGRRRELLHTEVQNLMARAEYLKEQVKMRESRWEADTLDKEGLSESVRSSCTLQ
Chain of UniProt Q9H6S0 (Q9H6S0 whole entry, looked up): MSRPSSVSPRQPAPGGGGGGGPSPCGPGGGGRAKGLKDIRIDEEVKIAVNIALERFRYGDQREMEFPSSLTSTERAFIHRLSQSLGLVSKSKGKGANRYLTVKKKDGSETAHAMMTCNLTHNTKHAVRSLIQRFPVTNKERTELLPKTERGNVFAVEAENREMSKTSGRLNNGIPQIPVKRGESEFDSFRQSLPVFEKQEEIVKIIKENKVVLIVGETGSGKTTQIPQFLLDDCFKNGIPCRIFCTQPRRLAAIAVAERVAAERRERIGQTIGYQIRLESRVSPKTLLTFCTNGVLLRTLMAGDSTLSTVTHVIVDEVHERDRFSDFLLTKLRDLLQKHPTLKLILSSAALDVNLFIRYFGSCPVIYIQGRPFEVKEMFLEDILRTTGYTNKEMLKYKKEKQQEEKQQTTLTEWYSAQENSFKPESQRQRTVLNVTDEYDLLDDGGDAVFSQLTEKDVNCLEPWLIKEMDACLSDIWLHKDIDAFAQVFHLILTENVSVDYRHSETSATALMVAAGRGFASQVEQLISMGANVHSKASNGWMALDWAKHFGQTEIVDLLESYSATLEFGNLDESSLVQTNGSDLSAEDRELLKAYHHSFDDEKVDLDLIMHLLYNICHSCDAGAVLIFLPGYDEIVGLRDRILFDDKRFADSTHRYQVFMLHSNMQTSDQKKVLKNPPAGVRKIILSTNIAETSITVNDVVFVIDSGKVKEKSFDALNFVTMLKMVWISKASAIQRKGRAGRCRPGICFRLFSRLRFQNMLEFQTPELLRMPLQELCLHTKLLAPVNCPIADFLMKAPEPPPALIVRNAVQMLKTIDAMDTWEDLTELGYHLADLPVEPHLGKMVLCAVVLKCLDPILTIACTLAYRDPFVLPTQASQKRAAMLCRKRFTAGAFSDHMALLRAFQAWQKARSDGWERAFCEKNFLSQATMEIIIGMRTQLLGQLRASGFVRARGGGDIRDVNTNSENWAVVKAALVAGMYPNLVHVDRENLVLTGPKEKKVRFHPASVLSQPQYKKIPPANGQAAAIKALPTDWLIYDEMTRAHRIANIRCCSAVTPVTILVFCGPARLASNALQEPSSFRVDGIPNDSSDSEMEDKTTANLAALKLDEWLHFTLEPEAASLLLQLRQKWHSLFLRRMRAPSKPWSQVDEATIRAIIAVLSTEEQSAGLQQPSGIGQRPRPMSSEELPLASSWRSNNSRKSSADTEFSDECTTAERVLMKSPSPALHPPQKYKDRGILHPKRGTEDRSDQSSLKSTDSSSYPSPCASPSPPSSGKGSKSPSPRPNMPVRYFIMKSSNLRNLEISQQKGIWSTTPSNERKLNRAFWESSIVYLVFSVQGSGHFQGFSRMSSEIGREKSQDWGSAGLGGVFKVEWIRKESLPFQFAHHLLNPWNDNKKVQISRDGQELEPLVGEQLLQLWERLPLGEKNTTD
Chain of UniProt Q9UPT9 (Q9UPT9 whole entry, looked up): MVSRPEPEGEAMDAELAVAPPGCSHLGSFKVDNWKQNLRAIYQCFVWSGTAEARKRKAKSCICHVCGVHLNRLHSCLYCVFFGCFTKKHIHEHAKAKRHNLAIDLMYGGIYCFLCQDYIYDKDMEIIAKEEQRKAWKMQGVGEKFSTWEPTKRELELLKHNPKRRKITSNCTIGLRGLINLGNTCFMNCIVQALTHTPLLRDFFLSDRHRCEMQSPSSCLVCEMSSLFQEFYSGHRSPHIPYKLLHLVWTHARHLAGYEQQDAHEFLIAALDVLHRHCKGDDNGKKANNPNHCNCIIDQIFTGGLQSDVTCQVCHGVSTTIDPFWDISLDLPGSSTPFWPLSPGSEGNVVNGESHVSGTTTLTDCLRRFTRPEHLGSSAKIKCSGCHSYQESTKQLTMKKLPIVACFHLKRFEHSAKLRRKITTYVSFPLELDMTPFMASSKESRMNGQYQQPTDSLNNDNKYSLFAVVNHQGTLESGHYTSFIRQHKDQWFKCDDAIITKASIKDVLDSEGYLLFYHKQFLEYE
Chain of UniProt O43379 (O43379 whole entry, looked up): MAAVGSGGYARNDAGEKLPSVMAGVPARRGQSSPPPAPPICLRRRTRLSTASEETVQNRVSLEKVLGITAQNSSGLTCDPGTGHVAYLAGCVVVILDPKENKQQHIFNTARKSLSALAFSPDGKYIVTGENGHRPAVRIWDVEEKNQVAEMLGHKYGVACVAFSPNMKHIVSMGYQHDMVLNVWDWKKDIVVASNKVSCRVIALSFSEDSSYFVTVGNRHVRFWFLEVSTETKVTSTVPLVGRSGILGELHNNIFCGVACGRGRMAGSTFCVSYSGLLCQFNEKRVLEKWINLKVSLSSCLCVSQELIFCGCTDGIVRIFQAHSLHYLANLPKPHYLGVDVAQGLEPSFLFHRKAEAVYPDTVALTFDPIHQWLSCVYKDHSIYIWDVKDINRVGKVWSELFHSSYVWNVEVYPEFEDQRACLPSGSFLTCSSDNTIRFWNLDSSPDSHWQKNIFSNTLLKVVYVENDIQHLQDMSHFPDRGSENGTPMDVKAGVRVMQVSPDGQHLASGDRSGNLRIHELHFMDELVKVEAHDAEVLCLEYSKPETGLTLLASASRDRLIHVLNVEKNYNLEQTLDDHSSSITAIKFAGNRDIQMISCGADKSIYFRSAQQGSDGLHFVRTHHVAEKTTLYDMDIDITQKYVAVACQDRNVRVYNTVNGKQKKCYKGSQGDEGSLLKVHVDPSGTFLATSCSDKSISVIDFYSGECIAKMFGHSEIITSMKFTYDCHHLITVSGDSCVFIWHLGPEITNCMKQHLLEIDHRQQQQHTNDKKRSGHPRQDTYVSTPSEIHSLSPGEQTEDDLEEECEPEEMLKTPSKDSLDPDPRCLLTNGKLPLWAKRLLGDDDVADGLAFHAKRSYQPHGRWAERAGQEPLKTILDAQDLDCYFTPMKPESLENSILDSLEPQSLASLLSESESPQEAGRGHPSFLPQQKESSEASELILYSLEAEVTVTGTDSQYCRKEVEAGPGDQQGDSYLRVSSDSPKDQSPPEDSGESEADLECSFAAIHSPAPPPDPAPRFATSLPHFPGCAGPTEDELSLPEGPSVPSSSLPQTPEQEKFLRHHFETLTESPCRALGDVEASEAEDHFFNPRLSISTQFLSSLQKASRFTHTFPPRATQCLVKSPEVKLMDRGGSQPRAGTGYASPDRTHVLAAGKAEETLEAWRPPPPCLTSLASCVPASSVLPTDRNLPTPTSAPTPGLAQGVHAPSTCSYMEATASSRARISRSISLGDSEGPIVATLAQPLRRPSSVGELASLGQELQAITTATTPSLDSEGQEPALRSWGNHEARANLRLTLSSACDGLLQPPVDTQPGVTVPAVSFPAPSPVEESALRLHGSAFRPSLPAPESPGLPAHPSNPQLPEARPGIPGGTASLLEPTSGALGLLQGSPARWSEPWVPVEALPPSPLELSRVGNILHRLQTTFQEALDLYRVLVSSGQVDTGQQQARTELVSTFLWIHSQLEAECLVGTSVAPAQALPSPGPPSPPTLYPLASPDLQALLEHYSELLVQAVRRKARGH
Chain of UniProt Q96NC0 (Q96NC0 whole entry, looked up): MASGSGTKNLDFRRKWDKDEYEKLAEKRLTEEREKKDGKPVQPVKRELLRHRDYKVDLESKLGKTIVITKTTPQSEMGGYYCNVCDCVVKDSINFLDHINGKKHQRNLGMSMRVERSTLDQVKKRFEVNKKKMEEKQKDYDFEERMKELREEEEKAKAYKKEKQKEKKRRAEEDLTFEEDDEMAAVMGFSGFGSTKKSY

log2 fold change, active:
ZNF845 (UniProt Q96IR2) 0.364

log2 fold change, inactive:
ZMYM2 (UniProt Q9UBW7) 0.034
WRB (UniProt O00258) -0.055
ULK3 isoform 4 (UniProt Q6PHR2) 0.242
YES1 (UniProt P07947) -0.187
WDR41 (UniProt Q9HAD4) 0.022
WEE1 (UniProt P30291) 0.107
ZBTB40 (UniProt Q9NUA8) 0.024
ZBTB33 (UniProt Q86T24) -0.082
WDR45 isoform 2 (UniProt Q9Y484) 0.016
ZFYVE19 (UniProt Q96K21) 0.002
VPS72 (UniProt Q15906) -0.018
VPS39 (UniProt Q96JC1) 0.01
VANGL1 (UniProt Q8TAA9) 0.159
YTHDC2 (UniProt Q9H6S0) -0.007
ZMAT2 (UniProt Q96NC0) -0.051
VPS28 (UniProt Q9UK41) -0.002
WDR20 isoform 7 (UniProt Q8TBZ3) 0.087
WDR62 isoform 4 (UniProt O43379) 0.01
WAC (UniProt Q9BTA9) -0.031
USP22 (UniProt Q9UPT9) -0.045
USE1 (UniProt Q9NZ43) 0.028
YWHAQ (UniProt P27348) -0.012
